Assay outcomes from PubChem.
This is a sample that favours compounds with a hit; in the whole collection about 4% have one here.
HSV replic up = HSV replication enhancement. maximum fold increase. 0.005% of 220,000 active. HSV replication augmentation in cells, fold increase; in the data active = maximum fold increase above about 1.5; inconclusive = no clear call, values can overlap the other calls; tested in PC3 cells
Measles CPE = protection of cells from measles virus; 1.5% of 140,000 active; protection (pct of control), % at 4 µM; Measles virus-infected cells, CPE protection, absorbance; in the data active = protection mostly above about 24%, no sharp cut-off; inactive = mostly below about 26%
ROMK mod = modulates human ROMK potassium channel activity. P48048. Tet-inducible ROMK, thallium flux fluorescence; actives lie on both sides. B-score at 10 µM. 2% of 130,000 active;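 active = signal ratio slope over the read window, or its plate-corrected B-score, at least 3 SD from the plate mean, either direction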;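 also: B-score of the F/F0 ratio slope over 7 to 12 s after thallium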
Target sequence (P48048 whole entry, looked up): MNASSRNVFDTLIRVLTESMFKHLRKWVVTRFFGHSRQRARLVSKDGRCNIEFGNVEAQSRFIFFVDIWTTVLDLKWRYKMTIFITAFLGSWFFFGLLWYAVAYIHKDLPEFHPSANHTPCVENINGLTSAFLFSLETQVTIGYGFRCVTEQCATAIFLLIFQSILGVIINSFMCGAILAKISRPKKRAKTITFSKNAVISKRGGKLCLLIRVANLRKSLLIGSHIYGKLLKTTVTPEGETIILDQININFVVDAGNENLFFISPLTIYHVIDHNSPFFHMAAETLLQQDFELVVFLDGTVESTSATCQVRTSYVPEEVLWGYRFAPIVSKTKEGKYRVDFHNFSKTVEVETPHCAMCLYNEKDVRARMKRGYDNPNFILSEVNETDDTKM
KCC2 mod = modulators of human KCC2 chloride dependent transport; KCC2 cells, thallium flux FluoZin-2 fluorescence; B-score of Tl+ flux slope (higher = more flux/activation; lower = inhibition) at 10 µM; 2.2% of 190,000 active;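 active = thallium flux slope and its plate-corrected score both differing from the plate sample mean at a set confidence after two filtering rounds, in either direction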;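 also: slope of fluorescence scaled to starting intensity during 10 to 20 s after thallium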
Arbovirus inh = arbovirus infection inhibition; inhibition, % at 10 µM; AID 1251; arbovirus infection cell-based antiviral screen; 0.37% of 200,000 active; in the data active = inhibition above about 30%
ROMK hit retest = human ROMK channel modulation, retest confirmation. shares compounds with ROMK mod. ROMK thallium flux, fluorescence ratio; hits give low values. normalized thallium flux (F/F0 slope) at 10 µM. 54% of 3,000 active. AID 1917;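 active = Flux at 10 µM at least 3 SD below or above vehicle control mean in one or both replicates; inconclusive = no clear call, values can overlap the other calls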
Active calls of the source: *; i = inactive; ? = inconclusive; / = no result given.

SMILES | HSV replic up | Measles CPE | ROMK mod | KCC2 mod | Arbovirus inh | ROMK hit retest
COc1ccccc1C(=O)O/N=C(\N)c1ccccn1 | i | / | / | -0.075 | / | 0.083
NNC(=O)CN1C(=O)Nc2ccc(Br)cc2C1c1ccccc1 (stereo unspecified) | i | 9 | / | / | -10 | /
CCOC(=O)CN1C(=O)N[C@@H](c2ccco2)C(C(=O)OC)=C1C | i | / | / | / | / | /
O=C(/C=C\c1cccs1)c1c(O)ccc2ccc(=O)oc12 | i | 8 | -5* | -2.1 | -4 | 0.05*
O=c1c2cc(N3CCOCC3)ccc2[nH]c(=S)n1CCN1CCCC1 | i | 12 | 0.021 | 0.14 | 1 | /
CC(=O)/C(C#N)=C1\NC(=O)C(Cc2ccc(F)cc2)S1 (stereo unspecified) | ? | / | 1.1 | -1.2 | / | /
CCN1CC=C2C(C#N)=C(N)C(C#N)(C#N)C(CCc3ccccc3)C2C1 (stereo unspecified) | ? | 10 | / | -0.48 | 7 | 0.057*
O=C(c1cc([N+](=O)[O-])ccc1Cl)N1c2ccccc2Sc2ccccc21 | i | 18 | 0.043 | -0.38 | 18 | /
COc1ccc(NS(=O)(=O)c2ccc(O)c(C(=O)OCC(=O)Nc3ccc4c(c3)OCCO4)c2)cc1 | i | 6 | -0.14 | -0.46 | 8 | /
Cc1ccc(NC(=O)/C(C#N)=C(\N)C(Cl)(Cl)Cl)nc1 | i | / | -5.5* | 0.27 | -3 | 0.035*
O=C(CCCNS(=O)(=O)c1ccc(Cl)c(Cl)c1)NCCc1ccccn1 | i | / | 0.46 | -0.9 | 12 | /
CCN1C=C(Cc2ccc(OC)cc2)C2=C(C1)C(c1ccc(OC)cc1)C(C#N)=C(N)O2 (stereo unspecified) | / | 14 | / | 0.19 | 19 | ?
COC(=O)N/N=C/c1cn(Cc2ccccc2F)c2ccccc12 | i | / | -3.4* | -0.35 | / | 0.059*
O=S1(=O)CCC(N=Cc2cc(Br)ccc2O)C1 (stereo unspecified) | i | 32 | 1.6 | -0.49 | 4 | 0.1*
COc1ccc(CCNC(=O)CN(c2ccc(OC)cc2)S(C)(=O)=O)cc1 | i | / | -0.14 | 0.2 | 14 | /
Cc1cc(/C=C2/C(=O)NN(c3ccccc3)C2=O)c(C)n1-c1ccc(O)cc1 | i | 20 | 0.14 | -0.21 | -15 | /
COc1ccccc1C(=O)Oc1ccc2c(c1)O/C(=C\c1ccncc1)C2=O | ? | 3 | / | -0.27 | 12 | 0.061*
N#C/C(=C/c1cccn1-c1cccc(C(=O)O)c1)c1ccc(F)cc1 | i | / | -0.032 | -2.2 | 0 | /
CCCCOc1ccc(S(=O)(=O)NCc2csc(C)n2)cc1 | i | 27 | -2.3* | -0.29 | 15 | 0.067*
COc1ccccc1OCCn1c(C(C)O)nc2ccccc21 (stereo unspecified) | i | 76* | -4.9* | -0.0051 | 3 | 0.066*
Cc1nnc(NC(=O)c2cccc(S(=O)(=O)N3CC(c4ccccc4)CC3=O)c2)s1 (stereo unspecified) | i | 2 | / | -3.2 | 12 | /
CCC1Oc2ccc(C)cc2N(CC(=O)N(Cc2ccc(C)o2)C2CC(C)(C)NC(C)(C)C2)C1=O (stereo unspecified) | i | 13 | -6.9* | 0.2 | -21 | 0.059*
O=C(NCc1n[nH]c(=S)n1-c1ccc(F)cc1)c1ccc(S(=O)(=O)N2CCCC2)cc1 | i | 2 | 1.3* | -0.033 | 4 | 0.086
N/C(=N\OC(=O)c1csnn1)c1ccc(C(F)(F)F)cc1 | i | / | 0.19 | -0.57 | / | /
CC(=O)C(Cl)C(=O)Nc1ccccc1 (stereo unspecified) | i | / | -5.4* | 1.5 | -2 | 0.046*
SMILES | HSV replic up | Measles CPE | ROMK mod | KCC2 mod | Arbovirus inh | ROMK hit retest
Cc1occc1C(=O)Nc1nnc(C(F)(F)F)s1 | i | 10 | / | 0.36 | 10 | /
CCCOc1cc(N(CC)CC)ccc1/C=C(/C#N)c1nc2ccc(C)cc2[nH]1 | / | 20 | -4.2* | -0.83 | -1 | 0.039*
CCCCN(CC)C(=O)CSc1nc2c(sc(=S)n2-c2ccc(OCC)cc2)c(=O)[nH]1 | i | / | 2.8* | -1.2 | 47* | ?
COc1ccccc1CNCC(O)Cn1c2ccccc2c2ccccc21 (stereo unspecified) | i | 5 | -3.2* | 0.62 | -39 | 0.061*
O=C(O)CCN(CCC(=O)O)c1nnc(SCc2ccccc2)s1 | i | 3 | -0.031 | 0.24 | 0 | /
Nc1nc(-c2ccccc2)cn1/N=C/c1ccccc1 | i | / | 7.3* | 0.022 | / | 0.089
O=C(/C=C/c1ccc(F)cc1)N1CCN(S(=O)(=O)/C=C/c2ccccc2)CC1 | i | / | 3* | 0.38 | -18 | 0.078
COCC1CCCCN1Cc1cn(-c2ccccc2)nc1-c1ccc2c(c1)OCO2 (stereo unspecified) | i | / | -3.4* | 0.27 | -1 | 0.065*
Cn1cc([N+](=O)[O-])c(C(=O)NCc2cc3cc(Cl)ccc3[nH]2)n1 | i | 9 | 3.4* | 0.63 | 35* | 0.092
Cc1ccccc1SCCNC(=O)CCc1ccccc1 | i | / | 0.093 | -0.63 | -2 | /
CC1CCN(C(=O)c2ccc(NS(=O)(=O)c3cccc4cccnc34)cc2)CC1 | i | / | 0.039 | -0.033 | / | /
Cc1noc(C)c1COC(=O)c1cc(C)n(-c2ccccc2)c1C | i | 13 | / | 0.72 | -4 | 0.088
CCOC(=O)c1c(C)n(C)c2ccc(OC)c(NC(=O)CN3CCCCC3)c12 | / | 8 | -4.1* | 0.89 | -1 | 0.056*
Cc1csc(NC(=O)c2cc3c(C)nn(Cc4ccccc4Cl)c3s2)n1 | i | 3 | / | -0.041 | -27 | /
COc1ccc(/C=N/NC(=O)c2cc(C(C)(C)C)[nH]n2)cc1COc1ccc(F)cc1F | i | / | -11* | -0.41 | -6 | 0.083
CC1(O)N(CCC(=O)Nc2cccc(F)c2)C(=O)OC12CCCCC2 (stereo unspecified) | i | / | -0.1 | -0.59 | 1 | /
O=C1CCCN1CCCNc1ncnc2sccc12 | i | / | 1 | -0.005 | 3 | /
Cc1ccc(-c2cc(=O)c3cc(C)ccc3[nH]2)cc1 | i | 0 | 1.6 | 1.1 | -20 | /
Cc1c(C(=O)C(=O)NCC2CCCO2)c2ccccc2n1C (stereo unspecified) | i | / | -0.37 | 0.66 | 16 | /
COc1cc(OC)c(NC(=S)NCc2ccccc2)cc1Cl | i | / | -1.2 | -0.34 | 2 | /
O=C1NCCN(Cc2ccc(Cl)c(F)c2)C1CC(=O)N1CCCCO1 (stereo unspecified) | i | / | -0.36 | / | -2 | /
COc1ccc(C2CCCN2C(=S)Nc2ccc(C)cc2Cl)cc1OC (stereo unspecified) | i | / | -1 | -0.24 | 4 | /
Cc1ccc(-n2ncc(C(=O)Nc3cc(Cl)ccc3C)c2C2CCNCC2)cc1C | i | / | -3.2* | -0.72 | -19 | 0.045*
Cn1c(/C(C#N)=C/C2CC=CCC2)nc2ccccc21 (stereo unspecified) | i | 7 | / | -2 | 8 | /
Cc1ccc(OC(C)C(=O)N(Cc2cccs2)C2CCS(=O)(=O)C2)cc1C (stereo unspecified) | i | / | / | -0.67 | / | /
COc1cc(NC(=O)C2CCN(S(=O)(=O)c3ccc(Cl)cc3)CC2)ccc1-n1cnnn1 | i | 4 | / | 0.02 | -39 | 0.053*
O=C(O)CC/C(=N/Nc1ncc(C(F)(F)F)cc1Cl)C(=O)O | i | / | -0.013 | -0.28 | -4 | /
